High-throughput results: PubChem, National Center for Advancing Translational Sciences (NCATS)
Pf growth 96h – P. falciparum growth inhibition at 96 hour, primary screen for plastid delayed-death inhibitors | P. falciparum luciferase reporter growth, 96 h | Potency, µM (top dose mostly 28.7 µM), for the others: top-dose activity change, negative = inhibition, most hits filed as inhibitors | 320,000 tested, 6.9% active | AID 504834; also: potency is read from the fitted curve at half-maximal effect; % is scaled to controls: 0 for no effect and ±100 for the full control effect
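Compounds incubated with erythrocytes infected by luciferase-expressing P. falciparum (2% hematocrit, 0.05% parasitemia final) for 96 hours, 37 C in 5% CO2. Growth inhibition scored as decreased luciferase luminescence.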
LmPK inhibitor – inhibitors of Leishmania mexicana pyruvate kinase; Q27686; purified LmPK, Kinase-Glo ATP luminescence, 1 h; Potency, µM (titrated, usually from 57.5 µM), inactives show top-dose activity change, negative = inhibition, hits mostly inhibitors; 290,000 tested, 0.37% active; AID 1721; also: potency is read from the fitted curve at half-maximal effect; % is scaled to controls: 0 for no effect and ±100 for the full control effect
Target sequence (Q27686 whole entry, looked up): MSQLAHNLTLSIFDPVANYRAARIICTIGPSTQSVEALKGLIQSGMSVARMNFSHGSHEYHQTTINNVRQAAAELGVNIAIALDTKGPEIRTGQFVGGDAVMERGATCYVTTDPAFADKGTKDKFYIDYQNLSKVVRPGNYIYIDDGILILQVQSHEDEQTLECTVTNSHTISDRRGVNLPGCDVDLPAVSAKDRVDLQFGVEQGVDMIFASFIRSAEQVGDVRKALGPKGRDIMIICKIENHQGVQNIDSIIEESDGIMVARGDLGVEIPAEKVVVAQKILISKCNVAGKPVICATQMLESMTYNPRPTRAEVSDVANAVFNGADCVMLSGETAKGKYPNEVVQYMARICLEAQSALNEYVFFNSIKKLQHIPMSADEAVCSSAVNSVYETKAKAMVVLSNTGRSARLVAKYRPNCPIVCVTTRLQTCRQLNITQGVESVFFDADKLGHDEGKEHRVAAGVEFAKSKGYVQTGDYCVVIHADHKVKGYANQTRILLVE
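Purified LmPK (0.1 nM) with 0.5 mM PEP and 0.1 mM ADP in imidazole buffer pH 7.2 with MgCl2/KCl, 1 h at room temperature. ATP formed was read by luciferase luminescence and normalized to no-enzyme and uninhibited controls.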
CHX counter – counter-screen hit for Shiga toxin inhibitors, cycloheximide | cell reporter, cycloheximide protein synthesis inhibition counterscreen | max response, % | 300,000 tested, 12% active | AID 2314; in the data active = max response mostly above about 13%, no sharp cut-off; inactive = mostly below about 14%; also: read at 38.3 µM for the half of the compounds with a filed dose; 0% is about no effect
Shiga toxin inh – Shiga toxin inhibition | 290,000 tested, 9.2% active | Vero cells, Shiga toxin protein synthesis inhibition reporter | inhibition, % at 38.7 µM; in the data active = inhibition mostly above about 28%, no sharp cut-off; inactive = mostly below about 43%; also: 0% is about no effect
Pf growth 48h – P. falciparum growth inhibition at 48 hours (one generation); P. falciparum luciferase growth in erythrocytes, 48 h; Potency, µM (titrated, usually from 28.7 µM), for inactives: at the highest dose activity change, negative = inhibition, hits mostly inhibitors; 310,000 tested, 5.9% active; also: potency is read from the fitted curve at half-maximal effect; % is scaled to controls: 0 for no effect and ±100 for the full control effect
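Luminescence readout; reporter = integrated firefly luciferase in P. falciparum. RBC culture at 2% hematocrit, 0.1% parasitemia final, 37 C/5% CO2; decreased signal taken as growth inhibition.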
Active calls of the source: *; i = inactive; ? = inconclusive; · = not tested or not shown; + = active, no number; [ ] = dose if it differs, or a comment. Compounds with a hit are over-represented: about 22% of the library has one in this group of screens. Unless noted, calls follow the shape of the dose curve; as a rule, active = well fitted inhibition curve with a large enough effect; inconclusive = small, poorly fitted or top-dose-only effect, or another doubt; inactive = no such curve, though single readings can be large or run the other way.

SMILES	Pf growth 96h	LmPK inhibitor	CHX counter	Shiga toxin inh	Pf growth 48h
COC(=O)c1cc(S(=O)(=O)Nc2ccc(C)cn2)c[nH]1	?	-1%	-3	3	27%
O=C1CSC(=S)N1c1cccc(O)c1	31%	-2%	10	3	29%
O=C(Nc1ccccc1C(=O)NCc1cccnc1)c1ccc(Cl)cc1Cl	-10%	0%	1	11	?
Cc1ccc(/C=C/C(=O)C2C(=O)c3ccccc3C2=O)cc1	?	-2%	11	3	1.7µM*
CCOc1ccccc1NC(=O)Cn1c(-c2ccc(Cl)cc2)noc1=O	4.1µM*	2%	-2	-8	1.7µM*
O=Cc1ccc(N2CCCC2)o1	17%	-1%	-2	9	15%
CCNC(=O)c1ccc(-n2nc(C(F)(F)F)c3c2CCCC3)cc1	7.4µM*	2%	-3	-11	15µM*
COc1cccc(CNCc2ccco2)c1O	12µM*	-7%	4	21	0%
O=C(CNC(=O)c1ccc(Cl)cc1)OCC(=O)c1ccc2c(c1)OCCO2	1%	9%	45*	37	·
CN(C)c1ccc(/C=C/C(=O)c2cccnc2)cc1	32%	-29%	42*	72*	11%
O=C(Nc1cccc(Oc2ccc(C(=O)O)c(C(=O)O)c2)c1)c1ccc(-c2ccccc2)cc1	56%	-3%	-1	-4	1.7µM*
CC(=O)c1c(C)nc(-c2ccccc2)nc1NC(=O)C(C)C	·	10%	-1	-14	·
CN(C)S(=O)(=O)c1cccc(C(=O)Nc2ccc(Cl)cn2)c1	?	9%	51*	50*	·
COc1cc(/C=C(\C#N)c2nc3ccccc3[nH]2)c([N+](=O)[O-])cc1OCc1ccccc1	13%	1%	0	26	2.6µM*
CCCCC(CC)COC1(c2ccccc2)OC(=O)c2ccccc21 (stereo not given)	8.3µM*	2%	0	23	9.3µM*
CCOc1ccc(C2CC(c3c(O)n(C)c(=O)n(C)c3=O)=NN2)cc1 (stereo not given)	15µM*	-14%	-2	-1	?
O=C(CC(=O)NCCc1ccccc1)NCCc1ccccc1	26%	-2%	-2	12	0%
COc1ccc(CNC(=O)CCS(=O)(=O)c2ccc3c(c2)oc(=O)n3C)cc1	8.3µM*	-10%	-10	-1	14%
Cn1nc(-c2ccccc2)cc1NC(=O)Nc1ccc(C(C)(C)C)cc1	?	1%	2	17	?
O=C(NCc1ccc(F)cc1)N1CCc2ccccc2C1	-21%	-6%	36*	69	20%
O=C(CCCCn1c(=O)c2ccccc2n(Cc2ccc(F)cc2)c1=O)NCc1ccco1	3.3µM*	-1%	-1	-12	?
CC(C)(C)c1ccc(C(=O)NCCc2ccccc2)cc1	i	-4%	46*	53*	154%
Cn1cccc1/C=N/NC(=O)c1cccnc1	-21%	-11%	18	30	13%
COc1cc(/C=C(\C#N)c2nc3ccccc3[nH]2)ccc1OC(=O)c1ccco1	20%	-2%	48*	43*	58%
Cc1ccc(CC(=O)NCCN2CCOCC2)cc1	?	-13%	-3	-3	3%
SMILES	Pf growth 96h	LmPK inhibitor	CHX counter	Shiga toxin inh	Pf growth 48h
CC(C)c1ccc(-c2noc(C3CCCN(C(=O)c4ccc(F)cc4F)C3)n2)cc1 (stereo not given)	51%	-7%	55*	38*	?
O=C(NCCc1ccc(F)cc1)c1ccc2c(=O)n3c(nc2c1)CCC3	73%	·	·	·	59%
CC1=Nc2ccccc2/C1=C/c1c(O)[nH]c(=O)[nH]c1=O	2.1µM*	1%	0	-4	3%
CCOC(=O)c1c(C)nc(-c2ccccc2)nc1N	10µM*	0%	33*	123*	185%
CC(=O)Nc1cc(-c2ccc(Cl)cc2)nn1-c1ccccc1	9.3µM*	4%	1	17	0%
COc1ccc(CN(C(=O)c2nsc(Cl)c2Cl)C(C(=O)NC2CCCC2)c2ccc(C)cc2)cc1 (stereo not given)	10µM*	-1%	-2	-10	?
Cc1ccc(O)c(N/C=C/C(=O)c2ccc(F)cc2)c1	?	0%	43*	129*	-17%
O=C1OC(Nc2ccccn2)c2ccccc21 (stereo not given)	15%	0%	-2	-26	-11%
Cc1ccc(CN2C(=O)/C(=C\c3ccc(C(=O)NCc4cccnc4)cc3)Oc3ccccc32)cc1	1.7µM*	2%	2	-14	?
CCN(C(=O)COC(=O)c1cccnc1SC)c1c(N)n(Cc2ccccc2)c(=O)[nH]c1=O	4%	·	·	·	-13%
CCN1CCN(C(=O)C(N)Cc2ccccc2)CC1 (stereo not given)	4%	0%	-5	-10	25%
CC(=C/c1ccco1)/C=N/N1CCN(c2ccccc2)CC1	i	16µM*	46*	86*	251%
COCc1c(C(=O)OCC(=O)N2c3ccccc3CC2C)oc2ccccc12 (stereo not given)	34%	4%	-2	26	10%
O=C(NCCc1ccc(Cl)cc1)c1cnccn1	9%	5%	17*	9	66%
COc1ccc(/C=N/N=C2/NC(=O)C(CC(=O)O)S2)cc1OS(=O)(=O)c1ccccc1 (stereo not given)	7%	-5%	6	-22	-12%
CCN(CC)C(=O)c1[nH]cnc1C(=O)NC1CCN(C(=O)OC(C)(C)C)CC1	36%	·	·	·	?
C/C(=N\NC(=O)c1cc(-c2ccncc2)nc2ccccc12)c1ccc(N2CCOCC2)cc1	?	-2%	-7	-13	-12%
Clc1ccc(OCCCCCN2CCOCC2)cc1	-6%	2%	1	-6	0%
CCCS(=O)(=O)c1nc(S(=O)(=O)c2ccc(C)cc2)c(N2CCN(CCO)CC2)s1	?	5%	6	-7	-29%
O=C(COC(=O)CNC(=O)c1ccc(Cl)cc1Cl)Nc1ccc(N2CCOCC2)cc1	29%	-3%	2	35	-14%
CC(C)(C)NC(=O)CSc1ncccc1-c1nc2ccccc2[nH]1	?	3%	26*	26*	-4%
CC(C)CCOP(=O)(c1ccc(N(C)C)cc1)C(O)c1ccc(Cl)cc1Cl (stereo not given)	9.3µM*	5%	-4	-11	9.3µM*
COc1ccc(NC(=O)c2ccc(S(=O)(=O)NCc3cccnc3)cc2)cc1	17%	3%	9.5*	31	-11%
CC(C)c1cccc(C(C)C)c1NC(=O)CN1C(=O)NC2(CCCC2)C1=O	-2%	5%	-7	-3	19%
CCC(CC)C(=O)Nc1ccc(C(=O)Nc2cc(C)on2)cc1	13%	2%	-2	-2	31%
CC(=O)O[C@@H](C)C[N+](C)(C)C	-19%[12.8 µM]	·	·	·	-14%[12.8 µM]
CCCc1ccc(C2=Nn3c(nnc3C(C)C)SC2)cc1	0%	3%	3	3	?
CCCCCCCCCCOc1cc2c(=O)c(C(=O)OCC)c[nH]c2cc1OCC	-103%	·	·	·	0.0015µM*
CCCCNC(=O)O[C@@H]1C[C@@H]2CCN3C(=O)CCC[C@H]([C@H]1CC)[C@H]23	?	-1%	-2	-6	-12%
O=C(Nc1ccccc1Cl)c1cc[n+](Cc2ccc([N+](=O)[O-])cc2)cc1	5%	6%	2	-10	-18%
